# Calls of active or inactive are those of the source. Unless noted, no rule for the calls is given here.
# How the values were obtained:
# [1] = resazurin metabolic signal in HepG2 cells – cell-based, resazurin fluorescence, 24 h, PK04 Diversity Set, profiling panel (AID 1172); details: HepG2 viability, higher = more signal
# [2] = budding yeast growth changes without added modifier – OD600, strain BY4716, 24 h, basal condition, primary screen (AID 1173); details: S. cerevisiae BY4716 growth, OD600, 24 h; higher = more signal, called active from +8 up or from −8 down
# [3] = viability profiling in MM1S myeloma cells – cell-based, resazurin fluorescence, basal, 24 h, PK04 Diversity Set, profiling panel (AID 1174); details: higher = more signal, called active from +8 up or from −8 down;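 also: MM1S multiple myeloma cell line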
# [4] = molecular target: Dihydroorotate dehydrogenase (quinone), mitochondrial (Plasmodium falciparum (isolate 3D7)) (UniProt Q08210); test: inhibition of P. falciparum DHODH – biochemical, C-terminal His tag, absorbance 600 nm, primary screen (AID 1175); details: PfDHODH enzyme, DCIP absorbance 600 nm; higher = more signal, called active from +8 up or from −8 down;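 also: recombinant parasite enzyme with a five histidine tag at its C terminus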
# [5] = inhibition of PAO1 biofilm formation – strain PAO1, LB-PBS medium, absorbance 600 nm, primary screen (AID 1176); details: P. aeruginosa PAO1 growth/biofilm, A600, 12 h; higher = more signal
# [6] = growth modulation of vineyard yeast isolate – strain RM11-1a, OD600, basal, 24 h, primary screen (AID 1177);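 also: cultures grown under basal conditions with no added stressor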; details: S. cerevisiae RM11-1a growth, OD600, 24 h; higher = more signal, called active from +8 up or from −8 down
# [7] = growth of efflux-deficient E. coli DRC39 – strain DRC39, OD650, 24 h, E. coli filamentation inducers, primary screen (AID 1178);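 also: growth measured as culture turbidity by optical density at 650 nm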; details: E. coli DRC39 acrAB, higher = more signal, called active from +8 up or from −8 down
# [8] = growth of efflux-deficient E. coli DRC39 – strain DRC39, OD650, 48 h, E. coli filamentation inducers, primary screen (AID 1179);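 also: screen aims at cell division blockers that make cells filament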; details: E. coli DRC39 delta-acrAB growth, higher = more signal, called active from +8 up or from −8 down
# [9] = viability profiling in RPMI8226 myeloma cells – cell-based, resazurin fluorescence, basal, 24 h, PK04 Diversity Set, profiling panel (AID 1180); details: higher = more signal;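 also: RPMI8826 multiple myeloma cell line at 5000 cells per well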
# [10] = molecular target: E3 ubiquitin-protein ligase XIAP (Homo sapiens) (UniProt P98170); test: small molecules binding XIAP protein – biophysical, small-molecule microarray, fluorescence 635 nm, primary screen (AID 1181); details: higher = more signal;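 also: score merges 667 nm emission and signal to noise over triplicate slides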
# [11] = tested on: XIP peptide (Xip251-270) binding; test: XIP fragment 251-270 binding compounds – biochemical, small-molecule microarray, fluorescence 635/667 nm, 0.1 µg/mL protein, primary screen (AID 1182); details: fluorescent protein binding, 635 nm, higher = more signal, called active from +8 up or from −8 down
# [12] = tested on: XIP peptide (Xip251-270); test: compounds binding XIP fragment 251-270 – biochemical, small-molecule microarray, fluorescence 635/667 nm, 0.5 µg/mL protein, primary screen (AID 1183); details: fluorescence 635 nm, higher = more signal
# [13] = blood-stage malaria parasite viability loss – strain 3D7, DAPI fluorescence, 100 nL, primary screen (AID 1184);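 also: parasites grown inside human red blood cells in medium with human serum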; details: P. falciparum 3D7 growth, 3 d, higher = more signal
# [14] = molecular target: Homeobox protein Hox-A13 (Mus musculus) (UniProt Q62424); test: disruptors of Hoxa13 oligonucleotide interaction – biochemical, fluorescence polarization, labeled oligonucleotide, primary screen (AID 1185); details: Hoxa13:DNA binding, 15 min, higher = more signal, called active from +8 up or from −8 down
# [15] = blockers of DNA damage checkpoint Chk1 activation – imaging, HeLa, hydroxyurea, phospho-Chk1 antibody, percent positive cells, primary screen (AID 1186); details: hydroxyurea-induced phospho-Chk1 immunofluorescence imaging, higher = more signal
# [16] = blockers of DNA damage checkpoint Chk1 activation – imaging, HeLa, hydroxyurea, phospho-Chk1 nuclear intensity, primary screen (AID 1187); details: hydroxyurea-induced phospho-Chk1 immunofluorescence imaging, higher = more signal
# Sequence of Homeobox protein Hox-A13 (Mus musculus) (Q62424 whole entry, looked up): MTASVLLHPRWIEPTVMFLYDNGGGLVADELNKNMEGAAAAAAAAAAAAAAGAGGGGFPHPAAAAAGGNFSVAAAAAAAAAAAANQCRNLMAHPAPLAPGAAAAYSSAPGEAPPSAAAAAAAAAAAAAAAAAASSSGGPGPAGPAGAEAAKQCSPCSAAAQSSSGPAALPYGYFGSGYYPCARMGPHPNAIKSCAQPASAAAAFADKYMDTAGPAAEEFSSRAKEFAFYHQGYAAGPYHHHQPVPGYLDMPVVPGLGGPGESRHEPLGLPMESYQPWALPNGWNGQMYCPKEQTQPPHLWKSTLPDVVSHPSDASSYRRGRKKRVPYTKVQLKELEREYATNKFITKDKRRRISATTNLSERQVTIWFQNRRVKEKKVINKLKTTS
# Sequence of Dihydroorotate dehydrogenase (quinone), mitochondrial (Plasmodium falciparum (isolate 3D7)) (Q08210 whole entry, looked up): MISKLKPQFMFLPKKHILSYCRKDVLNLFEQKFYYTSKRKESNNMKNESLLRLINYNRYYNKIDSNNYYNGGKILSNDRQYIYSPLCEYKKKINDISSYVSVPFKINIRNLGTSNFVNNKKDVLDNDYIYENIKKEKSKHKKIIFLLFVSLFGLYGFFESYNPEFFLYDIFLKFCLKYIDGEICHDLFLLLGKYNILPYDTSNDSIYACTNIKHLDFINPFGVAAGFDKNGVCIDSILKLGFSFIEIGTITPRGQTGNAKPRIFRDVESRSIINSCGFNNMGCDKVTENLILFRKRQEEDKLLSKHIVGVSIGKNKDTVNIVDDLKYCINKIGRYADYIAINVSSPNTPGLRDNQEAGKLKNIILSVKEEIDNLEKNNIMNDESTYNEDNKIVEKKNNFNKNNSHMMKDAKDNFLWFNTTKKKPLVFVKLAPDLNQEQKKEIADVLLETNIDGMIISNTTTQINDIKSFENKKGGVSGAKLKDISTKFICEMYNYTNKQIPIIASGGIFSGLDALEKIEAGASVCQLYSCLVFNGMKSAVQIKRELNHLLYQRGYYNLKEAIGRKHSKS
# Sequence of E3 ubiquitin-protein ligase XIAP (Homo sapiens) (P98170 whole entry, looked up, the tested form may be a part): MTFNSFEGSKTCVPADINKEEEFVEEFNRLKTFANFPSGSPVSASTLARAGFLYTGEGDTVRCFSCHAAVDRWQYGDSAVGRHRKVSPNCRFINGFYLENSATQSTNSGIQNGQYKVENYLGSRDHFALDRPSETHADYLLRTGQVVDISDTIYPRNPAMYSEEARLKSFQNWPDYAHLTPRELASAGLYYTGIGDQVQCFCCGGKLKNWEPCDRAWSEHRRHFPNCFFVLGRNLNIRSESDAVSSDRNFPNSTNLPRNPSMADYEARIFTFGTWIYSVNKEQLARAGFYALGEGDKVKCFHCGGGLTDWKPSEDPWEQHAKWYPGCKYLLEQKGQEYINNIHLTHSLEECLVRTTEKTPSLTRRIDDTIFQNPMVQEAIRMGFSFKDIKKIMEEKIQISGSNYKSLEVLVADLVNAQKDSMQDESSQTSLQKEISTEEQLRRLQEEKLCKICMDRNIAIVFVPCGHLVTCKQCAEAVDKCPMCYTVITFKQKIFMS
Structure (SMILES),z-score [1],z-score [2],z-score [3],composite z-score [4],z-score [5],z-score [6],z-score [7],z-score [8],z-score [9],composite z-score [10],composite z-score [11],composite z-score [12],z-score [13],z-score [14],z-score [15],z-score [16]
COCC(=C=CC[C@@H](O)c1cccc(OCCO)c1)C[C@@H](O)c1ccccn1,0.353,-0.449 (inactive),0.423 (inactive),-1.61 (inactive),-0.353 (inactive),0.0156 (inactive),0.947 (inactive),0.604 (inactive),0.973,0.0471,1.36 (inactive),0.141,-1.2,-4.8 (inactive),-1.08 (inactive),-0.725 (inactive)
CCOC(=O)C[C@H]1[C@H](OC(=O)c2ccc(C(=O)c3ccccc3)cc2)[C@@H](NC(=O)c2ccc3ccccc3n2)c2cc(OCCCO)ccc2N1C(=O)c1ccccc1,-0.0237,0.854 (inactive),-0.266 (inactive),-0.203 (inactive),0.0186 (inactive),-0.0492 (inactive),-0.28 (inactive),-0.211 (inactive),-0.999,-0.0326,-0.021 (inactive),0.545,-0.894,-1.37 (inactive),0.645 (inactive),0.334 (inactive)
O=C1c2ccccc2[C@](Cc2ccccc2I)(C(=O)NCCN2CCOCC2)[C@H](c2ccc(CO)cc2)N1Cc1ccccc1Cl,-0.322,-0.935 (inactive),0.618 (inactive),-0.0768 (inactive),0.916 (inactive),-0.0576 (inactive),0.768 (inactive),-0.108 (inactive),0.304,-0.102,1.08 (inactive),0.862,-1.47,-4.29 (inactive),-0.206 (inactive),-0.183 (inactive)
CCC(CC)C(O)C1C=CC2C(=O)NC(=O)C2N1Nc1ccc(Cl)cc1Cl (stereo not drawn),-1.82,-3.65 (inactive),-1.46 (inactive),0.925 (inactive),1.26 (inactive),1.27 (inactive),-0.682 (inactive),-0.459 (inactive),-1.52,0.0187,0.625 (inactive),0.587,-0.225,-4.8 (inactive),0.724 (inactive),0.786 (inactive)
Cc1ccc(N2C(=O)c3ccccc3[C@@H](C(=O)NC3CC3)[C@@H]2c2ccc(CO)cc2)nc1,-0.0178,-0.625 (inactive),0.584 (inactive),-0.162 (inactive),0.0714 (inactive),-0.155 (inactive),0.659 (inactive),0.188 (inactive),0.154,-0.128,-1.49 (inactive),-0.0549,-0.651,-1.95 (inactive),-0.0109 (inactive),-0.28 (inactive)
O=C1C[C@@](C(=O)NC2CC2)(c2ccc([N+](=O)[O-])cc2)[C@@H](c2ccc(CO)cc2I)N1C1CCCCC1,0.0684,-0.466 (inactive),-0.191 (inactive),-0.716 (inactive),0.512 (inactive),-0.0222 (inactive),0.149 (inactive),-0.528 (inactive),-0.538,0.123,0.0057 (inactive),0.693,-1.28,-4.72 (inactive),-0.254 (inactive),-0.233 (inactive)
CC(C)=CCN[C@H](CO)c1ccccc1,-0.347,-6.22 (inactive),-0.362 (inactive),-2.14 (inactive),-0.517 (inactive),-0.17 (inactive),-0.387 (inactive),-1.49 (inactive),-0.974,0.213,-0.0202 (inactive),-0.319,-1.72,0.039 (inactive),0.257 (inactive),-0.0254 (inactive)
C=CCNC(=O)[C@@H]1[C@H]2C(=O)O[C@H](c3ccccc3)[C@H](c3ccccc3)N2[C@H](c2ccc(OCCO)cc2)[C@@]12C(=O)Nc1ccc(C#CCC(C(=O)OC)C(=O)OC)cc12,0.874,1.12 (inactive),-6.55 (inactive),-4.92 (inactive),1.89 (inactive),2.26 (inactive),0.196 (inactive),0.286 (inactive),-5.98,0.132,1.21 (inactive),0.905,-2.22,-1.05 (inactive),0.222 (inactive),0.477 (inactive)
CC1(C)[C@@H]2CC(C(O)C3C=CC4C(=O)N(c5ccccc5)C(=O)C4N3Nc3ccc([N+](=O)[O-])cc3)=C[C@H]1C2 (stereo partly drawn),-0.128,0.318 (inactive),0.218 (inactive),0.634 (inactive),1.07 (inactive),0.08 (inactive),-0.982 (inactive),-0.512 (inactive),0.0954,-0.141,0.19 (inactive),0.797,-0.545,-2.94 (inactive),0.0793 (inactive),-0.261 (inactive)
CC(=O)NCCCC[C@@H]1NC(=O)[C@@H]2C[C@H](C(=O)NCCCCCNC(=O)CS)[C@H](c3cccc(OCCO)c3)N2C1=O,0.77,-0.719 (inactive),1.37 (inactive),-29.3 (active),0.879 (inactive),-0.86 (inactive),0.295 (inactive),-0.171 (inactive),0.739,-0.13,1.84 (inactive),0.471,0.246,-3.21 (inactive),-0.224 (inactive),-0.27 (inactive)
CN(C)C(=O)[C@@]1(CCS(=O)(=O)c2ccccc2)COC(c2ccc(OCCCO)cc2)=N1,-0.837,1.14 (inactive),-2.38 (inactive),0.989 (inactive),1.03 (inactive),1.08 (inactive),0.73 (inactive),0.56 (inactive),-2.08,-0.0502,0.551 (inactive),0.299,-0.697,-5.72 (inactive),-0.0692 (inactive),-0.023 (inactive)
COc1cccc(-c2cccc(=O)o2)c1,-0.314,-7.29 (inactive),-0.28 (inactive),-1.02 (inactive),0.381 (inactive),0.346 (inactive),-0.0605 (inactive),-0.17 (inactive),-0.0335,0.488,-0.256 (inactive),0.688,0.0459,-2.09 (inactive),0.317 (inactive),-0.169 (inactive)
CCc1cccc(NC(=O)O[C@H]2[C@H](OC(=O)Nc3ccccc3-c3ccccc3)[C@@H](OC(=O)Nc3ccccc3-c3ccccc3)[C@@H](OC)O[C@@H]2CO)c1,-4.43,0.972 (inactive),-4.83 (inactive),0.153 (inactive),0.0279 (inactive),0.924 (inactive),-1.04 (inactive),-0.361 (inactive),-5.09,0.19,1.04 (inactive),0.859,-1.8,-2.99 (inactive),0.167 (inactive),0.62 (inactive)
O=C(c1ccccc1)N1C(=O)[C@@]2(Cc3ccccc31)N=C(c1ccc(OCCCO)cc1)O[C@H]2c1ccccc1,-1.01,-0.123 (inactive),-2.94 (inactive),-0.138 (inactive),0.702 (inactive),0.655 (inactive),-0.399 (inactive),-0.239 (inactive),-3.43,0.327,1.68 (inactive),0.841,-2.09,-5.9 (inactive),0.0794 (inactive),0.255 (inactive)
O=C(N1CCCCC1)[C@]1(Cc2ccccc2)N=C(c2ccc(OCCCO)cc2)O[C@@H]1c1ccccc1,0.0053,-1.88 (inactive),-2.94 (inactive),-0.0047 (inactive),0.208 (inactive),1.02 (inactive),0.137 (inactive),-0.829 (inactive),-3.93,0.205,0.0557 (inactive),0.657,-2.79,-4.71 (inactive),-0.6 (inactive),-0.641 (inactive)
COCCOC(=O)N1C(=O)[C@@]2(c3cc(C#CCC(C(=O)OC)C(=O)OC)ccc31)[C@H](c1ccccc1OCCO)N1[C@H](c3ccccc3)[C@H](c3ccccc3)OC(=O)[C@H]1[C@@H]2C(=O)NC[C@H](O)c1ccccc1,-0.326,1.67 (inactive),-2.44 (inactive),-0.398 (inactive),2.23 (inactive),2.84 (inactive),0.675 (inactive),0.382 (inactive),-3.62,0.177,1.42 (inactive),0.705,-2.31,-1.77 (inactive),-0.0638 (inactive),-0.19 (inactive)
COC(=O)[C@@]1(Cc2ccc(OC)cc2)[C@H]2c3cc(C(=O)N(C)C)n(Cc4ccc(S(C)(=O)=O)cc4)c3C[C@H]2CN1C(=O)c1ccccc1,0.0042,0.0274 (inactive),-0.19 (inactive),-1.4 (inactive),2.2 (inactive),-2.36 (inactive),0.366 (inactive),-0.441 (inactive),0.766,-0.0139,1.64 (inactive),0.233,-0.0665,-5.38 (inactive),-0.907 (inactive),-1.03 (inactive)
N#Cc1ccc(NN2C(C(O)C(c3ccccc3)c3ccccc3)C=CC3C(=O)N(c4ccccc4)C(=O)C32)cc1 (stereo not drawn),-0.554,0.551 (inactive),-1.17 (inactive),0.0998 (inactive),0.35 (inactive),0.826 (inactive),-0.135 (inactive),0.832 (inactive),0.0951,0.0849,0.424 (inactive),0.646,-0.231,1.55 (inactive),0.377 (inactive),0.484 (inactive)
